Assay results taken from the supplement of paper PMC6089552.
Among all 3,200 compounds or so, about 300 (9.4%) showed activity. What follows is part of a selection rich in actives, with near analogues and random picks from the rest.

Test system: A673/TR/shEF
Assay: cell viability (LOESS-normalised, relative to median of negative controls) (log2 ratio); higher = more viable cells (less compound effect), active = hit call of the paper (over 3 MAD below the median)
Conditions: treatment time: 72 h
Procedure, shortened: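 A673/TR/shEF Ewing sarcoma cells (1,500 per well, 384-well plates) were grown with or without doxycycline to induce EWS-FLI1 shRNA knockdown, starting 24 h before compounds. Library compounds at two or more concentrations, with DMSO controls, were added for three days. Cell viability was read by CellTiter-Glo luminescence on an Envision reader, then LOESS-corrected per plate, divided by the median of negative controls and log2-transformed. Hits were wells at least three median absolute deviations from the median of all screened wells.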

[1] = 0.25 µM, library screen: screen1, EWS-FLI1 expression: high (no doxycycline)
[2] = 0.25 µM, library screen: screen1, EWS-FLI1 expression: low (doxycycline-induced shRNA knockdown)
[3] = 2.5 µM, library screen: screen1, EWS-FLI1 expression: high (no doxycycline)
[4] = 2.5 µM, library screen: screen1, EWS-FLI1 expression: low (doxycycline-induced shRNA knockdown)
[5] = 0.25 µM, library screen: screen2, EWS-FLI1 expression: high (no doxycycline)
[6] = 0.25 µM, library screen: screen2, EWS-FLI1 expression: low (doxycycline-induced shRNA knockdown)
[7] = 2.5 µM, library screen: screen2, EWS-FLI1 expression: high (no doxycycline)
[8] = 2.5 µM, library screen: screen2, EWS-FLI1 expression: low (doxycycline-induced shRNA knockdown)
[9] = 0.103 µM, library screen: screen3, EWS-FLI1 expression: high (no doxycycline)
[10] = 0.103 µM, library screen: screen3, EWS-FLI1 expression: low (doxycycline-induced shRNA knockdown)
[11] = 0.308 µM, library screen: screen3, EWS-FLI1 expression: high (no doxycycline)
[12] = 0.308 µM, library screen: screen3, EWS-FLI1 expression: low (doxycycline-induced shRNA knockdown)
[13] = 0.926 µM, library screen: screen3, EWS-FLI1 expression: high (no doxycycline)
[14] = 0.926 µM, library screen: screen3, EWS-FLI1 expression: low (doxycycline-induced shRNA knockdown)
[15] = 2.8 µM, library screen: screen3, EWS-FLI1 expression: high (no doxycycline)
[16] = 2.8 µM, library screen: screen3, EWS-FLI1 expression: low (doxycycline-induced shRNA knockdown)
[17] = 8.3 µM, library screen: screen3, EWS-FLI1 expression: high (no doxycycline)
[18] = 8.3 µM, library screen: screen3, EWS-FLI1 expression: low (doxycycline-induced shRNA knockdown)
[19] = 25 µM, library screen: screen3, EWS-FLI1 expression: high (no doxycycline)
[20] = 25 µM, library screen: screen3, EWS-FLI1 expression: low (doxycycline-induced shRNA knockdown)
[21] = 0.025 µM, library screen: screen1, EWS-FLI1 expression: high (no doxycycline)
[22] = 0.025 µM, library screen: screen1, EWS-FLI1 expression: low (doxycycline-induced shRNA knockdown)
[23] = 25 µM, library screen: screen1, EWS-FLI1 expression: high (no doxycycline)
[24] = 25 µM, library screen: screen1, EWS-FLI1 expression: low (doxycycline-induced shRNA knockdown)

Measured: cell viability (log2)

C=CCNC(=O)c1ccc(CN(c2cccc(Cl)c2)S(C)(=O)=O)cc1
inactive: [1] 0.0663 | [2] 0.0926 | [3] 0.107 | [4] 0.133

NCCC(=O)c1ccccc1N
inactive: [1] 0.0986 | [2] 0.0335 | [3] 0.167 | [4] 0.184

O=C(O)c1c2ccccc2cc2ccccc12
inactive: [1] 0.0833 | [2] 0.174 | [3] 0.112 | [4] 0.125

C[N+](C)(C)CCC(=O)c1cccc2ccccc12
active: [5] -0.0772 | [7] -0.524
inactive: [6] 0.0591 | [8] -0.0126

COC(=O)C[C@H]1C(C)(C)C(OC(C)=O)[C@]2(O)C=C3C(CC[C@]4(C)C3CC(=O)O[C@H]4c3ccoc3)C1(C)C2=O (stereo not given in full)
inactive: [1] 0.102 | [2] 0.114 | [3] 0.0649 | [4] 0.0874

COc1ccc(C[C@@H](N)C(=O)N[C@H]2[C@@H](O)[C@H](n3cnc4c(N(C)C)ncnc43)O[C@@H]2CO)cc1
inactive: [1] 0.0185 | [2] -0.00341
active: [3] -1.82 | [4] -2

COc1nc(N)nc2c1ncn2[C@@H]1O[C@H](CO)[C@@H](O)[C@@H]1O
inactive: [9] -0.0331 | [10] 0.0967 | [11] 0.111 | [12] 0.1 | [13] 0.0614 | [14] 0.133 | [15] 0.0686 | [16] 0.0525 | [17] 0.0218 | [18] 0.0206 | [19] 0.0232 | [20] 0.121

C[C@H](Cc1ccccc1)Nc1ncnc2c1ncn2[C@@H]1O[C@H](CO)[C@H](O)C1O (stereo not given in full)
inactive: [5] 0.0269 | [6] 0.14 | [7] 0.0399 | [8] 0.136

CN1/C(=C(\O)Nc2ccccn2)C(=O)c2ccccc2S1(=O)=O
inactive: [9] 0.0972 | [10] 0.122 | [1] -0.035 | [2] 0.0628 | [5] 0.14 | [6] 0.0798 | [11] 0.121 | [12] 0.145 | [13] 0.194 | [14] 0.0843 | [3] 0.139 | [4] 0.148 | [7] 0.135 | [8] 0.0591 | [15] 0.173 | [16] 0.0997 | [17] 0.146 | [18] 0.0703 | [19] 0.152 | [20] 0.0778

Nc1nc(Nc2ccccc2)nc2c1ncn2C1O[C@H](CO)[C@@H](O)[C@H]1O (stereo not given in full)
inactive: [5] 0.161 | [6] 0.05 | [7] 0.213 | [8] -0.0193

Nc1cccc(-c2cc3c(Oc4cccc(O)c4)ncnc3[nH]2)c1
inactive: [9] 0.136 | [10] 0.0102 | [11] 0.0422 | [12] 0.0346 | [13] 0.0247 | [14] 0.00411 | [15] -0.00369 | [16] 0.0285 | [17] -0.0241 | [18] 0.0796
active: [19] -0.494 | [20] -0.321

O=C(O)C1(O)C[C@@H](O)C(O)[C@H](O)C1 (stereo not given in full)
inactive: [1] 0.068 | [2] -0.0312 | [3] 0.121 | [4] -0.0156

CC(=O)O[C@H]1C[C@@H](OC(C)=O)C(C)(C)[C@@H]2C[C@@H](OC(C)=O)[C@]3(C)[C@H](CC[C@@]4(C)[C@H](c5ccoc5)OC(=O)[C@H]5O[C@@]534)[C@@]12C
inactive: [1] -0.0343 | [2] 0.0186 | [3] 0.075 | [4] 0.143

N#CC(C#N)=C(N)/C(C#N)=C/c1cc(O)c(O)c(O)c1
0.296: [1]
0.289: [21]
inactive: [22] -0.0659 | [2] -0.0126 | [5] 0.21 | [6] 0.0773 | [4] 0.0388 | [7] 0.23 | [8] 0.0527 | [24] 0.0813
active: [3] -0.312 | [23] -0.175

COc1cc(/C=C(\C#N)C(N)=O)cc(CSc2nc3ccccc3s2)c1O
inactive: [21] 0.119 | [22] 0.0154 | [1] 0.2 | [2] -0.0796 | [3] 0.0235 | [4] 0.0635 | [23] -0.058 | [24] -0.0713

N#CC(C#N)=C(N)/C(C#N)=C/c1ccc2[nH]ccc2c1
inactive: [22] 0.0769 | [1] 0.269 | [2] 0.0358 | [4] 0.0519 | [24] 0.0138
0.369: [21]
active: [3] -0.421 | [23] -0.203

N#CC(C#N)=C(N)/C(C#N)=C/c1ccc(O)cc1
inactive: [5] 0.137 | [6] 0.116 | [7] 0.199 | [8] 0.0447

CC(=O)Oc1ccc(O)cc1
inactive: [1] -0.0255 | [2] 0.056 | [3] 0.0239 | [4] 0.00436

COC1=CC(=O)OC(CCc2ccc(OC)c(OC)c2)C1 (stereo not given)
inactive: [1] 0.144 | [2] -0.00163 | [3] 0.181 | [4] 0.0406

COc1cc2occ(-c3ccc(O)cc3)c(=O)c2c(OC)c1O
inactive: [1] 0.0883 | [2] 0.0895 | [3] 0.108 | [4] 0.0533

O=c1cccc2cc(O)c(O)c(O)c2c1O
inactive: [1] -0.000737 | [2] -0.0453 | [3] 0.0367 | [4] 0.0294

COc1cc(OC)c2c(=O)c(OC)c(-c3ccc(OC)c(OC)c3)oc2c1
inactive: [1] 0.019 | [2] 0.0595 | [3] 0.0902 | [4] -0.0343

O=C1Cc2c([nH]c3ccc(Br)cc23)-c2ccccc2N1
inactive: [5] 0.148 | [6] 0.0907 | [7] 0.128 | [8] 0.118

O=C1Cc2c([nH]c3ccc([N+](=O)[O-])cc23)-c2ccccc2N1
active: [7] -0.122 | [8] -0.312
inactive: [5] 0.0426 | [6] 0.0802

O=c1c(-c2ccccc2)coc2cc(O)cc(O)c12
inactive: [1] -0.0366 | [2] 0.014 | [3] 0.0821 | [4] 0.099

CC(C)N1C(=O)/C(=C\c2ccco2)SC1=S
inactive: [1] 0.136 | [2] 0.0809 | [3] 0.114 | [4] 0.139

O=C(O[C@@H]1Cc2c(O)cc(O)cc2O[C@@H]1c1cc2cc([C@H]3Oc4cc(O)cc(O)c4C[C@H]3O)cc(=O)c(O)c2c(O)c1O)c1cc(O)c(O)c(O)c1
inactive: [1] 0.115 | [2] 0.032 | [3] 0.00601 | [4] -0.0597

COC(=O)c1cc(=O)c(O)c2c(O)c(O)ccc2c1
inactive: [1] 0.103 | [2] 0.0315 | [3] 0.145 | [4] 0.0325

COC(=O)c1cc(OC)c(=O)c2c(OC)c(OC)ccc2c1
active: [1] -0.0869
inactive: [2] 0.0503 | [3] 0.0906 | [4] -0.0346

COc1cc2cccc(OC)c(=O)c2c(OC)c1OC
inactive: [1] 0.0955 | [2] 0.0427 | [3] 0.109 | [4] 0.0214

COc1ccccc1NC(=O)C1=C(C)NC(=O)NC1c1cccc(Cl)c1 (stereo not given)
inactive: [1] 0.0986 | [2] 0.0367 | [3] 0.0178 | [4] 0.0125

CC(C)CCCCCOC(=O)COc1ccc(Cl)cc1Cl
inactive: [1] 0.0385 | [2] 0.102 | [3] 0.111 | [4] -0.0211

CC1(C)C2CC(=O)[C@]3(C)C(CC[C@@]4(C)[C@H](C(=O)O)OC(=O)C5OC543)[C@@]2(C)[C@@H](O)C[C@H]1O (stereo not given in full)
inactive: [1] 0.0536 | [2] 0.0574 | [3] 0.0836 | [4] 0.107

Cc1cc(N2CCN(c3ncccn3)CC2)n2c(nc3ccccc32)c1C#N
inactive: [1] 0.119 | [2] 0.0784 | [3] 0.108 | [4] 0.0845

CC1(COc2ccc3c(c2)ncn3-c2ccc3cccc(N4CCC(N)CC4)c3n2)COC1
active: [17] -0.22 | [19] -1.66 | [20] -0.632
inactive: [9] -0.0477 | [10] -0.0112 | [11] 0.0251 | [12] 0.0104 | [13] 0.0241 | [14] 0.0302 | [15] 0.0311 | [16] 0.0382 | [18] -0.0084

COc1ccc(OC)c(CN2CCN(Cc3ccccc3F)CC2)c1
inactive: [1] 0.0715 | [2] 0.0693 | [3] 0.123 | [4] 0.0288

C=C1C2CCC3(C)C(c4ccoc4)OC(=O)CC13OC1CC(=O)C(C)(C)C(CC(=O)OC)C12C (stereo not given)
inactive: [1] 0.0862 | [2] 0.067 | [3] 0.0511 | [4] 0.0888

O=c1cc([C@H]2Oc3cc(O)cc(O)c3C[C@H]2O)cc2c([C@H]3Oc4cc(O)cc(O)c4C[C@H]3O)cc(O)c(O)c2c1O
inactive: [1] 0.0869 | [2] 0.0834 | [3] 0.134 | [4] 0.162

C[n+]1cc2c3c(ccc2c2ccc4cc5c(cc4c21)OCO5)OCO3
inactive: 0.025 µM, library screen: screen2, EWS-FLI1 expression: high (no doxycycline) 0.0722 | 0.025 µM, library screen: screen2, EWS-FLI1 expression: low (doxycycline-induced shRNA knockdown) 0.0049 | [1] 0.0872 | [2] 0.0117 | [5] 0.116 | [6] 0.0651 | [4] -0.0123 | [8] -0.0563
active: [3] -0.232 | [7] -0.101 | 25 µM, library screen: screen2, EWS-FLI1 expression: high (no doxycycline) -4.23 | 25 µM, library screen: screen2, EWS-FLI1 expression: low (doxycycline-induced shRNA knockdown) -4.28
